# From article PMC11062922 (Nature Chemical Biology, 2023)
# Where two headings read alike, the source gives them in different places.
# Legend:
# Design in all cases: species or system human, MV4-11 + K-562 + COLO205 + SK-N-BE2 + OVCAR-8
# CDKL5 = conditions: read-out: apparent Kd, compound concentrations: 100 nM and 1000 nM (sheet 'Samples'), n = 1
# TESK1 = conditions: read-out: apparent Kd; compound concentrations: 100 nM and 1000 nM (sheet 'Samples'), CATDS: 0.50795455679108803; n = 1
# CDK7 = conditions: read-out: apparent Kd; compound concentrations: 100 nM and 1000 nM (sheet 'Samples'), CATDS: 5.1614283275692202E-2; n = 1
# CDK9 = conditions: read-out: apparent Kd; compound concentrations: 100 nM and 1000 nM (sheet 'Samples'), CATDS: 7.5250343499568897E-2; n = 1
# CLK1 = conditions: read-out: apparent Kd; compound concentrations: 100 nM and 1000 nM (sheet 'Samples'), CATDS: 0.18636177679303401; n = 1
# CLK4 = conditions: read-out: apparent Kd; compound concentrations: 100 nM and 1000 nM (sheet 'Samples'), CATDS: 0.17259551294748199; n = 1
# DYRK1A = conditions: read-out: apparent Kd; compound concentrations: 100 nM and 1000 nM (sheet 'Samples'), CATDS: 5.4131433130879598E-2; n = 1
# ERCC2 = conditions: read-out: apparent Kd, compound concentrations: 100 nM and 1000 nM (sheet 'Samples'), n = 1
# FLT3 = conditions: read-out: apparent Kd; compound concentrations: 100 nM and 1000 nM (sheet 'Samples'), CATDS: 7.2287914746840001E-2; n = 1
# GSK3A = conditions: read-out: apparent Kd; compound concentrations: 100 nM and 1000 nM (sheet 'Samples'), CATDS: 6.4716553061548596E-2; n = 1
# GSK3B = conditions: read-out: apparent Kd; compound concentrations: 100 nM and 1000 nM (sheet 'Samples'), CATDS: 9.1324175022244006E-2; n = 1
# ICK = conditions: read-out: apparent Kd; compound concentrations: 100 nM and 1000 nM (sheet 'Samples'), CATDS: 7.1869443211344197E-2; n = 1
# PIP4K2C = conditions: read-out: apparent Kd; compound concentrations: 100 nM and 1000 nM (sheet 'Samples'), CATDS: 4.9119421247087701E-2; n = 1
# TGFBR2 = conditions: read-out: apparent Kd; compound concentrations: 100 nM and 1000 nM (sheet 'Samples'), CATDS: 0.19336486168442599; n = 1
# CDK6 = conditions: read-out: apparent Kd; compound concentrations: 100 nM and 1000 nM (sheet 'Samples'), CATDS: 9.94086879029107E-2; n = 1
# ILK = conditions: read-out: apparent Kd; compound concentrations: 100 nM and 1000 nM (sheet 'Samples'), CATDS: 9.2277554070836695E-2; n = 1
# IRAK1 = conditions: read-out: apparent Kd; compound concentrations: 100 nM and 1000 nM (sheet 'Samples'), CATDS: 0.100374426884943; n = 1
# MAPK11 = conditions: read-out: apparent Kd; compound concentrations: 100 nM and 1000 nM (sheet 'Samples'), CATDS: 0.114875582953057; n = 1
# MAPK14 = conditions: read-out: apparent Kd; compound concentrations: 100 nM and 1000 nM (sheet 'Samples'), CATDS: 9.0546615649564399E-2; n = 1
# NQO1 = conditions: read-out: apparent Kd; compound concentrations: 100 nM and 1000 nM (sheet 'Samples'), CATDS: 0.102757075513336; n = 1
# PIK3CD = conditions: read-out: apparent Kd; compound concentrations: 100 nM and 1000 nM (sheet 'Samples'), CATDS: 0.395344018245397; n = 1
# PRKCQ = conditions: read-out: apparent Kd; compound concentrations: 100 nM and 1000 nM (sheet 'Samples'), CATDS: 8.2854130075837501E-2; n = 1
# RIOK2 = conditions: read-out: apparent Kd; compound concentrations: 100 nM and 1000 nM (sheet 'Samples'), CATDS: 7.9590231457497898E-2; n = 1
structure (smiles),measurement,setting,value
CCn1c(-c2c(N)noc2C)nc2cnccc21 [SB-737856],potency estimated from few doses,CDKL5; CATDS: 0.49229073825052599,1930 nM
same,potency estimated from few doses,TESK1,1820 nM
FC(F)(F)c1cc(Br)cc(Nc2nccc(-c3cnn4ncccc34)n2)c1 [GW810578X],potency estimated from few doses,CDK7,1740 nM
same,potency estimated from few doses,CDK9,461 nM
same,potency estimated from few doses,CDKL5; CATDS: 0.13413982703885399,127 nM
same,potency estimated from few doses,CLK1,72.6 nM
same,potency estimated from few doses,CLK4,82 nM
same,potency estimated from few doses,DYRK1A,1410 nM
same,potency estimated from few doses,ERCC2; CATDS: 5.1102609842245399E-2,1830 nM
same,potency estimated from few doses,FLT3,516 nM
same,potency estimated from few doses,GSK3A,724 nM
same,potency estimated from few doses,GSK3B,282 nM
same,potency estimated from few doses,ICK,525 nM
same,potency estimated from few doses,PIP4K2C,2250 nM
same,potency estimated from few doses,TGFBR2,68.5 nM
Cl.Nc1c(C(=O)c2cccc(-c3cccnc3)c2)cnn1-c1ccc(F)cc1 [RO1162529-002],potency estimated from few doses,CDK6,1190 nM
same,potency estimated from few doses,ERCC2; CATDS: 8.00195217918135E-2,2030 nM
same,potency estimated from few doses,ILK,1410 nM
same,potency estimated from few doses,IRAK1,1160 nM
same,potency estimated from few doses,MAPK11,877 nM
same,potency estimated from few doses,MAPK14,1470 nM
same,potency estimated from few doses,NQO1,1100 nM
same,potency estimated from few doses,PIK3CD,126 nM
same,potency estimated from few doses,PRKCQ,1850 nM
same,potency estimated from few doses,RIOK2,2060 nM
